The source of these data is PubChem BioAssay (NCATS).

Inconclusive results are not listed. Active and inactive are the calls of the source. Calls follow the shape of the dose curve; as a rule, active = well fitted cell-killing curve with a large enough effect; inconclusive = small, poorly fitted or top-dose-only effect; inactive = flat fitted curve, though single readings scatter.

This assay can be described thus: MultiTox-Fluor Cytotoxicity Assay - LYMP1-001 - Live Cells (AID 947). To be noted: LYMP1-001 lymphoblastoid cells, live-cell protease fluorescence viability; series mostly up to 92.2 µM. The text has this:
NIH Chemical Genomics Center [NCGC]
NIH Molecular Libraries Screening Centers Network [MLSCN]
National Institutes of Environmental Health Sciences [NIEHS]
National Toxicology Program [NTP]
We have developed a 1536-well cell-based assay for quantitative high throughput screening (qHTS) against a number of cell lines to determine in vitro cytotoxicity of small molecules. This particular assay uses a human lymphoblastoid cell line (LYMP1-001) purchased from Coriell Institute.
NCGC Assay Protocol Summary:
The MultiTox-Fluor Cytotoxicity Assay (Promega) is a homogeneous method to simultaneously measure the relative number of live and dead cells in culture by detecting changes in cell membrane integrity. There are two fluorogenic peptide substrates in the assay reagent. Viable cells are determined when the cell-permeant substrate (GF-AFC) enters the cell and is cleaved by protease from live cells resulting in liberated fluorophore. This live-cell protease activity restricted to viable cells is proportional to cell number. The dead cells are determined by using fluorogenic cell-impermeant peptide substrate (bis-AAF-R110) which cleaved by dead cell proteases leaking from damaged cell membrane.
Using the MultiTox-Fluor Cytotoxicity Assay, the relative number of live cells was measured in the lymphoblastoid cell line with complete culture medium following compound treatment for 16 hours. The assay was performed in opaque black Kalypsys 1536-well plates. In the screen, tetraoctylammonium bromide was used as positive control. Library compounds were measured for their ability to cause acute toxicity in the cell line, as reflected by a decrease in live cell protease activity, in a concentration-dependent manner. […] AC50 values were determined from concentration-response data modeled with the standard Hill equation.
qHTS protocol for MultiTox-Fluor Cytotoxicity assay
[Step] [Parameter] [Value] [Description]
1. Reagent; 5 uL; 2500 lymphoblastoid cells/well
2. Time; 5 hr; 37 C incubation
4. Controls; 23 nL; Tetraoctylammonium bromide 6.4pM to 92 uM
5. Time; 16 hr; 37 C incubation
6. Reagent; 5 uL; MuliTox-Fluor Assay reagent
7. Time; 60 min; Room Temperature
8. Detection; live-cell fluorescence (Ex/Em=405/510); EnVision plate reader
Keywords: cell viability, cytotoxicity, lymphoblastoid cell line, fluorescence, NTPHTS, NTPHTS_NCGC, NIEHS, EPA, DSSTox, MLSMR, MLSCN, NIH Roadmap, qHTS, NCGC
For `NC(=O)c1ccccc1O`, the call was inactive. For the compound `O=C(O)c1ccc(S(=O)(=O)N(Cl)Cl)cc1`, the call was inactive. The value for `COc1ccc(C(=O)c2ccccc2)c(O)c1` was “inactive”; that for `NCCNc1cccc2ccccc12` was “inactive”; that for `CCOc1ccccc1C(N)=O` was “inactive”. The value for `CCCCC(CC)COC(=O)c1ccc(N(C)C)cc1` (stereo not drawn) was “inactive”; that for `COc1cc([C@H]2Oc3cc([C@H]4Oc5cc(O)cc(O)c5C(=O)[C@@H]4O)ccc3O[C@@H]2CO)ccc1O` was “inactive”; that for `C=C[C@H]1CN2CC[C@H]1C[C@@H]2[C@@H](O)c1ccnc2ccc(OC)cc12` was “inactive”.

For the compound `OC[C@H]1O[C@@H]2O[C@H]3[C@H](O)[C@@H](O)[C@@H](O[C@H]4[C@H](O)[C@@H](O)[C@@H](O[C@H]5[C@H](O)[C@@H](O)[C@@H](O[C@H]6[C@H](O)[C@@H](O)[C@@H](O[C@H]7[C@H](O)[C@@H](O)[C@@H](O[C@H]8[C@H](O)[C@@H](O)[C@@H](O[C@H]1[C@H](O)[C@H]2O)O[C@@H]8CO)O[C@@H]7CO)O[C@@H]6CO)O[C@@H]5CO)O[C@@H]4CO)O[C@@H]3CO`, the result was inactive. As to `CCCN(CCC)S(=O)(=O)c1ccc(C(=O)O)cc1`, the compound was called inactive. As for `CCOc1ccc(NC(C)=O)cc1`, the compound was called inactive. The value for `C/C=C/c1ccc(O)c(OC)c1` was “inactive”; that for `COc1ccc(C(Cl)=C(c2ccc(OC)cc2)c2ccc(OC)cc2)cc1` was “inactive”.
